In experiment [1] the target is Tumor necrosis factor receptor superfamily member 10B (Homo sapiens) (UniProt O14763). The experiment can be described thus: caspase-8 TRAIL sensitization, hit retest, confirmation, cell-based, NB7+caspase-8, with/without TRAIL, luminescence panel (AID 651596). The conditions noted are these: NB7 neuroblastoma + caspase-8, TRAIL sensitization, luminescence viability, with TRAIL, mean of runs, at 10 µM, stronger effect = higher value.

Assay in experiment [2]: as above
As to conditions: NB7 neuroblastoma + caspase-8, without TRAIL, luminescence viability, without TRAIL, mean of runs, at 10 µM; in the data active means activity above about 50%; inactive means the rest.

Experiment [3] deals with Tumor necrosis factor receptor superfamily member 10B (Homo sapiens) (UniProt O14763). The experiment can be described thus: TRAIL sensitizers in caspase-8 expressing neuroblastoma cells, dose response, NB7 cells plus caspase-8, luminescence, panel (AID 652002). As to conditions: NB7 neuroblastoma +caspase-8, TRAIL sensitization, luminescence viability, NB7+Caspase-8, with TRAIL, run 1; at 12.5 µM (top of the series).

Experiment [4] has the same target. The experiment is described as above. The conditions noted are these: NB7 neuroblastoma +caspase-8, TRAIL sensitization, luminescence viability, NB7+Caspase-8, with TRAIL, run 2; at 12.5 µM (top of the series).
Assay in experiment [5]: as above
As to conditions: NB7 neuroblastoma +caspase-8, no TRAIL, compound-alone cytotoxicity counter-screen, luminescence viability, NB7+Caspase-8, run 1; at 12.5 µM (top of the series) unless noted.

Assay in experiment [6]: as above
The conditions noted are these: NB7 neuroblastoma +caspase-8, no TRAIL, compound-alone cytotoxicity counter-screen, luminescence viability, NB7+Caspase-8, run 2; at 12.5 µM (top of the series) unless noted. In general terms: The purpose of a counterscreen is to sort out artefacts and off-target activity.

Sequence of Tumor necrosis factor receptor superfamily member 10B (Homo sapiens) (O14763 whole entry, looked up): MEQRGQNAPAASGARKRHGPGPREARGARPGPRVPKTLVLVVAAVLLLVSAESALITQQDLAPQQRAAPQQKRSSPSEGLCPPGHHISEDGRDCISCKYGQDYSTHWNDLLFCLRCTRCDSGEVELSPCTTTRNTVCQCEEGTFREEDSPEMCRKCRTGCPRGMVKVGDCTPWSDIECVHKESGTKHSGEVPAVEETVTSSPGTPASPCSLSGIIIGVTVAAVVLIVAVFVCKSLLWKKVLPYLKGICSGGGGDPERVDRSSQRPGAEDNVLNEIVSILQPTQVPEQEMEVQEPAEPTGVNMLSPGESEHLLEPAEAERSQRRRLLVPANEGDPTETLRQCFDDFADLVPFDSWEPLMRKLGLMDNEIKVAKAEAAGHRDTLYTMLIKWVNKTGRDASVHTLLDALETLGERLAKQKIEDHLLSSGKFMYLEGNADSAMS

On to `O=C(CCl)Nc1ncc(S(=O)(=O)c2ccc([N+](=O)[O-])cc2)s1`, for which the activity in experiment [1] amounted to 95.9%; in experiment [2] it was 92.3%.
Take `CN(C)S(=O)(=O)c1ccc(-c2csc(N/N=C/c3ccco3)n2)cc1`: the activity in experiment [1] was 81%; in experiment [2] it was 77.8%.
In the same order, the values of `COc1ccccc1C=C1CCc2ccccc2C1=O` are 78.4% and 74.3%.
Take `O=c1cc(-c2ccccc2)nc2cc(-c3ccc(F)cc3)[nH]n12`: the activity amounted to 57.6% in experiment [1] and 47% in experiment [2]. In addition, the activity, % sensitization in experiment [3] was 5.68%; in experiment [4], -3.23%; in experiment [5] it was -19%; in experiment [6], -21.3%.
For the compound `CCc1nn2cc(-c3ccccc3)nc2s1`, the activity in experiment [1] came to 79.7%; in experiment [2], 78.6%.
Turning to `O=C(N/N=C/c1ccc(Br)s1)c1ccccn1`, the activity came to 44.5% in experiment [1] and 46.6% in experiment [2].
`CCCc1c(C(=O)N/N=C/C=C/c2ccccc2)nnn1-c1nonc1N`: the activity in experiment [1] is 47.5%; in experiment [2] it was 50.4%.
As to `Cc1nc2cc(NC(=O)c3ccco3)ccc2n1C`, the activity worked out at 47.6% in experiment [1] and 48% in experiment [2]. Also, the activity, % sensitization is 30.3% in experiment [3], 32.8% in experiment [4], -8.74% in experiment [5] and 21.3% in experiment [6].
Take `O=C(Nc1ccc(C(=O)O)cc1)/C(=C\C=C\c1ccccc1)NC(=O)c1ccccc1Cl`: the activity amounted to 63.6% in experiment [1] and 53.1% in experiment [2]. In addition, the activity, % sensitization in experiment [3] turned out to be 43.1%; in experiment [4], 38.4%; in experiment [5], 36.3%; in experiment [6], 45.9%.
Consider `Cc1cccc(/C(N)=N/OC(=O)c2ccc(Cl)cc2Cl)c1`, for which the activity worked out at 97.3% in experiment [1] and 91.8% in experiment [2].
Turning to `Cc1onc(-c2c(Cl)cccc2Cl)c1C(=O)ONC(=O)c1ccccc1`, the activity in experiment [1] turned out to be 72.9%; in experiment [2] it was 30.8%. The activity, % sensitization in experiment [3] is 1.55%; in experiment [4] it was -5.77%; in experiment [5], -2.95%; in experiment [6], -9.25%.
As for `N#Cc1ccccc1NC(=O)COC(=O)/C=C/c1cn(-c2ccccc2)nc1-c1ccc(Cl)cc1`, the activity in experiment [1] is 39.5%; in experiment [2], 80.4%.
`CCOc1ccc(-c2nnc(-c3ccccc3)o2)cc1`: the values for the activity in experiment [1] and in experiment [2] were 56% and 47.3%, respectively. Further, the activity, % sensitization was 39.4% in experiment [3], 39.8% in experiment [4], 11.9% in experiment [5] and -2.15% in experiment [6].
As for `CCOc1ccc(NC(=O)c2ccco2)cc1`, the activity was 55.9% in experiment [1] and 49.6% in experiment [2]. Moreover, the activity, % sensitization in experiment [3] amounted to 43%; in experiment [4] it was 43.3%; in experiment [5], 45.1%; in experiment [6], 31.6%.
As to `Brc1ccc(-c2nc(N/N=C/c3cccnc3)c3ccccc3n2)cc1`, the activity came out at 93.5% in experiment [1] and 89.7% in experiment [2].
In the case of `Nc1nnnn1/N=C/C(Br)=C/c1ccccc1`, the activity was found to be 68.6% in experiment [1] and 88.8% in experiment [2].
With `C=C1CC(COc2cc(=O)oc3ccccc23)(c2ccccc2)OC1=O` (centres undefined), the activity in experiment [1] stood at 89.5%; in experiment [2] it was 96.5%.
As to `N/C(Cc1ccc(Cl)cc1)=N\OC(=O)c1cccc2ccccc12`, the results for the activity in experiment [1] and in experiment [2] were 99% and 97.5%, respectively.
`COc1ccc(C(=O)Nn2c(SCC(=O)N3CCC(C)CC3)nc3ccccc3c2=O)cc1`: the figures for the activity in experiment [1] and in experiment [2] were 68.2% and 67.2%, respectively.
Regarding `N/C(=N\OC(=O)c1ccc2ccccc2c1)c1ccccc1Cl`, the activity is 99.4% in experiment [1] and 99.2% in experiment [2].
For `COc1ccc(OC)c(NC(=O)c2nc(S(=O)(=O)Cc3ccccc3)ncc2Cl)c1`, the results for the activity in experiment [1] and in experiment [2] were 97% and 98.9%, respectively.
`Cc1cccc(-n2ncc3c(NC(C)C)ncnc32)c1`: the results for the activity in experiment [1] and in experiment [2] were 63.2% and 64.7%, respectively.
The like results for `CCOc1ccc(C(=O)Nc2cc(C)on2)cc1` were, in that order, 64.9% and 61.7%.
`COc1ccc(/C(C)=N/Nc2nncc3ccccc23)cc1`: the activity in experiment [1] turned out to be 59.6%; in experiment [2], 49.8%. The activity, % sensitization was found to be 19.4% in experiment [3], 54.6% in experiment [4], 27.1% in experiment [5] and 10.8% in experiment [6].
Regarding `CCCCc1nc(NCCN)c(C#N)c2c1CSC(C)(C)C2`, the activity in experiment [1] worked out at 72.5%; in experiment [2], 53.7%. In addition, the activity, % sensitization in experiment [3] was -8.34%; in experiment [4] it was -1.9%; in experiment [5], 3.06%; in experiment [6] it was -6.28%.
Regarding `O=C(Nc1cc(S(=O)(=O)N2CCOCC2)ccc1N1CCOCC1)c1ccc([N+](=O)[O-])s1`, the activity came to 39.1% in experiment [1] and 41.4% in experiment [2].
Consider `COc1cccc(NC(=O)c2ccc3c(c2)OCO3)c1`, for which the results for the activity in experiment [1] and in experiment [2] were 51.7% and 30.6%, respectively. In addition, the activity, % sensitization stood at 51% in experiment [3], 42.7% in experiment [4], 48% in experiment [5] and 32.2% in experiment [6].
In the case of `Cc1onc(C(=O)N2CCC(Cc3ccccc3)CC2)c1[N+](=O)[O-]`, the activity was 97.8% in experiment [1] and 98.1% in experiment [2].
Take `CCOc1ccc(NC(=O)Nc2cccs2)cc1`: the activity in experiment [1] worked out at 63.8%; in experiment [2], 46.8%. The activity, % sensitization in experiment [3] amounted to 36.3%; in experiment [4], 52.3%; in experiment [5], 40.7%; in experiment [6], 47.8%.
`Cc1cc(N/N=C\c2ccccc2)nc(-c2ccccc2O)n1`: the activity in experiment [1] amounted to 41.2%; in experiment [2] it was 24.4%.
For the compound `C[C@@H](CO)NC(=O)c1ccc2c3n(nc2c1)-c1ccccc1CO3`, the activity in experiment [1] came to 91.5%; in experiment [2], 91.8%.
With `O=C(Nc1nsc(-c2ccccc2)n1)c1cccs1`, the activity in experiment [1] was 56.6%; in experiment [2], 56%.
Turning to `Cc1ccnc(NC(=S)NC(=O)c2ccco2)c1`, the activity in experiment [1] stood at 65.5%; in experiment [2] it was 57.7%.
On to `O=C(CCl)Nc1ccc(-c2ccccc2)cc1`, for which the activity is 99.3% in experiment [1] and 99.7% in experiment [2].
For `COc1cc(SC#N)ccc1N=Cc1c(C)[nH]n(-c2ccc(Cl)cc2)c1=O`, the activity worked out at 66.9% in experiment [1] and 41.2% in experiment [2]. Also, the activity, % sensitization is -29.2% in experiment [3], -11.6% in experiment [4], -15.4% in experiment [5] and -20.1% in experiment [6].

For the origin of these results see PubChem BioAssay.
